For some of these results: Entries with a potency or affinity are not part of this list. The list shows a part of the results. Calls of active or inactive are those of the source.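 Rule for the calls, unless noted: active = primary screen active and over 50% activation in each of two duplicate runs; inactive = the rest.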
Experiments:
[1] = tested on: TRPC4 beta (transient receptor potential cation channel C4), mouse; experiment: activators of mouse TRPC4 channel, confirmation, cell-based, Fluo4 calcium, HEK293 TRPC4beta/mu-opioid, duplicates, 10 µM (AID 2426;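 active = fluorescence ratio normalized to control raised more than 50% in primary screen plus both repeat runs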); conditions: Fluo4 calcium fluorescence, at 10 µM; hits give high values
[2] = tested on: transient receptor potential cation channel C4 beta (TRPC4), mouse; experiment: activators of mouse TRPC4 channel, confirmation, cell-based, second round, Fluo4, HEK293 TRPC4beta/mu-opioid, 1 µM (AID 2461); conditions: Fluo4 calcium fluorescence, at 1 µM; hits give high values
[3] = tested on: TRPC4 (transient receptor potential cation channel C4 beta), mouse; experiment: positive allosteric modulators of mouse TRPC4, confirmation, cell-based, second round, Fluo-4, HEK293 TRPC4beta/mu-opioid, 1 µM (AID 2554;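 active = primary screen hit whose fluorescence ratio, in both repeats, exceeds the weak agonist control mean by 3 SD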); conditions: DAMGO EC20, Fluo-4 calcium flux, at 1 µM; hits give high values
[4] = tested on: TRPC4 beta (transient receptor potential cation channel C4), mouse; experiment: positive allosteric modulators of mouse TRPC4, confirmation, cell-based, Fluo-4, HEK293 TRPC4beta/mu-opioid (AID 2555;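 active = primary screen hit whose calcium fluorescence ratio, in both repeats, exceeds the weak agonist control mean by 3 SD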); conditions: DAMGO EC20, Fluo-4 calcium flux, at 10 µM; hits give high values
[5] = target: Short transient receptor potential channel 4 (Mus musculus) (UniProt Q9QUQ5); experiment: inhibitors of mouse TRPC4 channel, confirmation, cell-based, Fluo4, HEK293 TRPC4beta/mu-opioid (AID 2636;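 active = calcium signal cut by more than 3 SD below the full-agonist control yet still positive, in both repeats and the earlier primary screen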); conditions: DAMGO, Fluo4 calcium flux, at 10 µM; hits give high values
Chain of Short transient receptor potential channel 4 (Mus musculus) (Q9QUQ5 whole entry, looked up): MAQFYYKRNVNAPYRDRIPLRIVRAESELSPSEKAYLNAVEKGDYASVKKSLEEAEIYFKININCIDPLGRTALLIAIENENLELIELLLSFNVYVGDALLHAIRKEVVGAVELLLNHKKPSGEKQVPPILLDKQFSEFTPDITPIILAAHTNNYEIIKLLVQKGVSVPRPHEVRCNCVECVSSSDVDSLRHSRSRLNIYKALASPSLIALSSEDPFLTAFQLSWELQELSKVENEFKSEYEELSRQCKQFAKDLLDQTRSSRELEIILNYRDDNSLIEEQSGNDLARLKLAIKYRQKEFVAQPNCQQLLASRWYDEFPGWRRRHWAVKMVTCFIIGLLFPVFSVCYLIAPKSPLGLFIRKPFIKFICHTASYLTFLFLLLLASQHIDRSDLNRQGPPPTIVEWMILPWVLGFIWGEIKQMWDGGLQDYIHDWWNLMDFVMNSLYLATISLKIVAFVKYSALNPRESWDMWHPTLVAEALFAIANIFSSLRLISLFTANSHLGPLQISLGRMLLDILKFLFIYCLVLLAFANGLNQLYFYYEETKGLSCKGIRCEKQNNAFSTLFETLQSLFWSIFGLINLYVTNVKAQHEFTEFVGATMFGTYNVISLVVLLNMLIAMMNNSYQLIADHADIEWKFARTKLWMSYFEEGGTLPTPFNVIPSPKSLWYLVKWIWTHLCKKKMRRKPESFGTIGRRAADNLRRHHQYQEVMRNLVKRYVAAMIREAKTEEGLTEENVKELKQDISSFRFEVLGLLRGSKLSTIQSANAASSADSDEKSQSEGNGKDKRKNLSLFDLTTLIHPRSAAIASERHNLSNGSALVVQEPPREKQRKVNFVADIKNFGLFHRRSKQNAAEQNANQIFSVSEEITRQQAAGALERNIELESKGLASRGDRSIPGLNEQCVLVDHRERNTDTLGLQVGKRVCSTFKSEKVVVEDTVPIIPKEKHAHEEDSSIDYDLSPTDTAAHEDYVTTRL

[6] = target: Short transient receptor potential channel 4 (Mus musculus) (UniProt Q9QUQ5); experiment: inhibitors of mouse TRPC4 channel, confirmation, cell-based, second round, Fluo4, HEK293 TRPC4beta/mu-opioid, 1 µM (AID 2637;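 active = calcium signal ratio cut to more than 3 SD under the fully stimulated control mean yet still positive, in both repeats and the primary screen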); conditions: Fluo4 calcium flux, DAMGO, at 1 µM; hits give high values
[7] = target: Short transient receptor potential channel 4 (Mus musculus) (UniProt Q9QUQ5); experiment: mouse TRPC4 channel activators, dose response, cell-based, HEK293 TRPC4/mu-opioid, Fluo-4 calcium (AID 434937;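 active = primary screen activator hit with a dose response curve and TRPC4 channel activation at any tested dose; inactive = no activation, no dose response, or not a primary hit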)
[8] = target: Short transient receptor potential channel 4 (Mus musculus) (UniProt Q9QUQ5); experiment: TRPC4 positive allosteric modulators, dose response, cell-based, HEK293 TRPC4/mu-opioid, Fluo-4 calcium, EC20 DAMGO (AID 434941;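 active = earlier screen potentiator hit that boosts the TRPC4 ion channel at some dose, with a dose response; inactive = no potentiation, no dose response, or not a prior hit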;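 note: calcium entry triggered by an EC20 dose of DAMGO at the co-expressed mu-opioid receptor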)
[9] = target: Short transient receptor potential channel 4 (Mus musculus) (UniProt Q9QUQ5); experiment: mouse TRPC4 channel inhibitors, dose response, cell-based, HEK293 TRPC4/mu-opioid, Fluo-4 calcium (AID 434942;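 active = primary screen inhibitor hit that blocks the TRPC4 channel at some tested dose, yielding a dose curve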)
[10] = target: Short transient receptor potential channel 6 (Mus musculus) (UniProt Q61143); experiment: inhibition of mouse TRPC6 channel, confirmation, selectivity assay for TRPC4 inhibitor project, cell-based, HEK293, membrane potential dye, duplicate (AID 434948;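 active = active in primary screen and both duplicates, each dropping signal beyond three positive-control SD with fluorescence still positive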); conditions: HEK293 TRPC6, membrane potential dye fluorescence, at 10 µM, stimulated with maximal-effect acetylcholine; hits give high values
Chain of Short transient receptor potential channel 6 (Mus musculus) (Q61143 whole entry, looked up): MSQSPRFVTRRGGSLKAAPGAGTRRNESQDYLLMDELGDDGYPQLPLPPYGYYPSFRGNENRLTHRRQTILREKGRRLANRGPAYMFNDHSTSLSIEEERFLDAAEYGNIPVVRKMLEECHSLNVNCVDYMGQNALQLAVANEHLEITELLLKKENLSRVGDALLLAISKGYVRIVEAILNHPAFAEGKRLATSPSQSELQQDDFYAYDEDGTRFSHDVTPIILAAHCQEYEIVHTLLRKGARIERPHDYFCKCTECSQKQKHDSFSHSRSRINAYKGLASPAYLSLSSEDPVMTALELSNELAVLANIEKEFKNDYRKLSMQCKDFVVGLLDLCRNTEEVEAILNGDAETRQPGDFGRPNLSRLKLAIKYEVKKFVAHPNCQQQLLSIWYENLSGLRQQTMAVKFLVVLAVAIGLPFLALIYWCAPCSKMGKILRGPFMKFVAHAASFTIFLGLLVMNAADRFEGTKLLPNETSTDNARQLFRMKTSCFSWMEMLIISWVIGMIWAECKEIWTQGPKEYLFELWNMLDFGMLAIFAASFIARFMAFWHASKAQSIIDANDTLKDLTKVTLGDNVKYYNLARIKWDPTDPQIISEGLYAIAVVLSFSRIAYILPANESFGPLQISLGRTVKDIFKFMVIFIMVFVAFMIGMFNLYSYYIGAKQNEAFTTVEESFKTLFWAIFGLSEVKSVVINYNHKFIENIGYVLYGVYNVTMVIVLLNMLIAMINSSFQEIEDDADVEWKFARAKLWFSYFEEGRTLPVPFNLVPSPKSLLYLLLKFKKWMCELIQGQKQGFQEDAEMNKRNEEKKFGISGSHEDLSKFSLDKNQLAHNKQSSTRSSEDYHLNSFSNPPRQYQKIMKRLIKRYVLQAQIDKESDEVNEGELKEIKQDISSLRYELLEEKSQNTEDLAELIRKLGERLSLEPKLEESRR

[11] = target: Short transient receptor potential channel 6 (Mus musculus) (UniProt Q61143); experiment: activation of mouse TRPC6 channel, confirmation, selectivity assay for TRPC4 activator project, cell-based, HEK293, membrane potential dye, duplicate (AID 434950;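 active = membrane potential signal rise above negative control mean plus 3 SD in both duplicates, also active in the earlier TRPC4 screen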); conditions: HEK293 TRPC6, membrane potential fluorescence, at 10 µM; hits give high values
[12] = target: Short transient receptor potential channel 6 (Mus musculus) (UniProt Q61143); experiment: TRPC6 potentiation by TRPC4 potentiator hits, confirmation, selectivity assay for TRPC4 potentiator project, HEK293 cells, membrane potential dye, duplicate (AID 434952;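 active = compound raising the membrane signal above positive-control mean plus 3 SD in both repeats, and a primary screen hit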); conditions: HEK293 TRPC6, membrane potential dye fluorescence, at 10 µM, maximal acetylcholine added after compound; hits give high values
[13] = target: Short transient receptor potential channel 4 (Mus musculus) (UniProt Q9QUQ5); experiment: calcium flux activators in TRPC4/5HT1a cells, counter-screen for TRPC4 activator project, cell-based, second counter screen, HEK293 TRPC4/5HT1a, Fluo-4 (AID 434977;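 active = calcium signal rise above buffer-control mean plus 5 SD in both duplicates, and also a hit in the primary screen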); conditions: Fluo-4 calcium flux, at 10 µM; hits give high values
[14] = calcium flux inhibitors in TRPC4/5HT1a cells, confirmation, counter-screen for TRPC4 inhibitor project, cell-based, second counter screen, HEK293 TRPC4/5HT1a, Fluo-4 (AID 434978;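 active = primary screen active whose calcium signal fell more than 3 SD beyond the full-serotonin control mean in both duplicate plates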;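 note: serotonin given first at submaximal then at maximal dose after compound preincubation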); conditions: Fluo-4 calcium flux, at 10 µM, serotonin added to trigger calcium flux; hits give high values
[15] = tested on: TRPC4 (mouse), co-expressed with 5HT1a in HEK293; experiment: calcium flux potentiators in TRPC4/5HT1a cells, confirmation, counter-screen for TRPC4 potentiator project, cell-based, second counter screen, HEK293 TRPC4/5HT1a, Fluo-4 (AID 434979;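 active = signal rise over 3 SD above mean of control wells given weak agonist, in both repeats and first screen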); conditions: Fluo-4 calcium flux, at 10 µM, serotonin added at its EC20 dose; hits give high values
[16] = calcium flux activation in mu-opioid HEK293 cells, confirmation, counter-screen for TRPC4 activator project, cell-based, HEK293 mu-opioid receptor line (AID 449723;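 active = hit in primary screen, with calcium signal over 5 SD above buffer well mean in both duplicates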;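 note: counter screen cells carry the mu-opioid receptor alone and lack TRPC4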); conditions: Fluo-4 calcium fluorescence, at 10 µM; hits give high values
[17] = calcium flux enhancement in mu-opioid HEK293 cells, confirmation, counter-screen for TRPC4 allosteric potentiator project, cell-based, HEK293 mu-opioid receptor line (AID 449724;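 active = calcium signal rise more than 3 SD above the low-dose agonist control mean, in both duplicate plates and the primary screen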); conditions: Fluo-4 calcium flux, at 10 µM, compound added before EC20 DAMGO stimulus; hits give high values
[18] = target: Short transient receptor potential channel 4 (Mus musculus) (UniProt Q9QUQ5); experiment: mouse TRPC4 membrane potential modulation by TRPC6 hits, confirmation, selectivity assay for TRPC6 inhibitor project, cell-based, second specificity screen, HEK293 TRPC4/mu-opioid (AID 2776;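 active = compounds whose fluorescence signal differed from control wells by over 3 SD, either direction, in both duplicate plates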); conditions: HEK293 TRPC4/MOR, membrane potential dye fluorescence, at 10 µM, channel activated by saturating DAMGO dose; hits give high values
[19] = tested on: transient receptor potential cation channel C4 (TRPC4), mouse; experiment: mouse TRPC4 modulation by TRPC6 hits, confirmation, selectivity assay for TRPC6 inhibitor project, cell-based, HEK293 TRPC4/mu-opioid, membrane potential dye (AID 2777;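 active = rise or fall in signal beyond 3 SD of buffer-only wells in both replicate plates, either sign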;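 note: integrated kinetic ratio of fluorescence range over baseline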); conditions: membrane potential fluorescence, at 10 µM
[20] = nonspecific membrane potential effects, parental HEK293, confirmation, counter-screen for TRPC6 inhibitor project, cell-based, second counter screen (AID 2779;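 active = membrane potential signal moving either way by over 3 SD of the maximum-effect control, in both duplicate plates, meaning non-specific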); conditions: parental HEK293 membrane potential dye fluorescence; at 10 µM; maximal acetylcholine challenge after compound addition
[21] = membrane potential modulation in parental HEK293, confirmation, counter-screen for TRPC6 inhibitor project, cell-based (AID 2780;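 active = membrane potential signal shifting up or down by more than 3 SD of buffer-only wells, on both duplicate plates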); conditions: parental HEK293 membrane potential dye fluorescence; at 10 µM
[22] = target: Short transient receptor potential channel 6 (Mus musculus) (UniProt Q61143); experiment: mouse TRPC6 channel inhibitors, confirmation, HEK293 cells, membrane potential dye, duplicate (AID 488960;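 active = fluorescence ratio falls more than 5 SD below the full-stimulation control mean, in both duplicate runs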); conditions: ACh-evoked depolarization, at 10 µM; hits give high values
[23] = target: Short transient receptor potential channel 6 (Mus musculus) (UniProt Q61143); experiment: mouse TRPC6 channel activators, confirmation, HEK293 cells, membrane potential dye, duplicate (AID 488961;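 active = ratio signal rise beyond 5 SD above unstimulated control wells' mean, seen in both duplicate runs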); conditions: HEK293-TRPC6 membrane potential dye fluorescence, FDSS, at 10 µM; hits give high values

Measured: potentiation

COc1cc(CNC2CCCCCCC2)cc(Br)c1OCC#N
inactive: [1] | [2] | [3] | [4] | [5] | [6] | [7] | [8] | [9] | [10] | [11] | [12] | [13] | [14] | [15] | [16] | [17]

C/C(CC(=O)NCc1ccc(Cl)cc1)=N\NC(=O)COc1ccc(C)cc1Br
inactive: [1] | [2] | [3] | [4] | [5] | [6] | [7] | [8] | [9] | [10] | [11] | [12] | [13] | [14] | [15] | [16] | [17]

COc1ccc(N2CCN(C3CCCCC3NS(=O)(=O)c3ccc(Cl)cc3)CC2)cc1 (stereo unspecified)
active: [15] 10.1%
inactive: [1] | [2] | [3] | [4] | [5] | [6] | [7] | [8] | [9] | [10] | [11] | [12] | [13] | [14] | [16] | [17]

CC(Nc1nc(N2CCCC2)nc2ccccc12)c1ccccc1 (stereo unspecified)
inactive: [1] | [2] | [3] | [4] | [5] | [6] | [18] | [19] | [20] | [21] | [7] | [8] | [9] | [10] | [11] | [12] | [13] | [14] | [15] | [16] | [17] | [22] | [23]

c1ccc(C(c2nnnn2C2CCCC2)N2CCN(c3ccccc3)CC2)cc1 (stereo unspecified)
inactive: [1] | [2] | [3] | [4] | [5] | [6] | [7] | [8] | [9] | [10] | [11] | [12] | [13] | [14] | [15] | [16] | [17]
